Test [1] in a line: qHTS assay to identify aromatase inhibitors - cell viability counter screen (AID 743084).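 Also: cells stimulated with testosterone during compound exposure; nearly all actives have a fitted effect of over 55% in size.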
Test [2] concerns the target Aryl hydrocarbon receptor (Homo sapiens) (UniProt P35869). Description: qHTS assay to identify small molecule that activate the aryl hydrocarbon receptor (AhR) signaling pathway (AID 743085).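 Also: HG2L7.5c1 human HepG2 liver cells with stably integrated DRE-driven firefly reporter; series mostly up to about 70 µM; nearly all actives have a fitted effect of over 15% in size.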 The gist of the method:
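24 h compound exposure, 37C, HepG2-derived HG2L7.5c1 cells with DRE-responsive luciferase. Readouts: fluorescence viability, then luminescence at room temperature after 30 min.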
(In general: qHTS replaces the single test concentration by a dilution series.)

The target of test [3] is Peroxisome proliferator-activated receptor gamma (Homo sapiens) (UniProt P37231). Nature of the test: qHTS assay to identify small molecule agonists of the peroxisome proliferator-activated receptor gamma (PPARg) signaling pathway (AID 743094; active = well fitted activation curve with a large enough effect in the signal ratio in the repeat runs, not every such curve was filed as active; the % refers to the signal ratio). The gist of the method:
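GeneBLAzer PPARg UAS-bla HEK293H cells were plated, rested 5 h, then exposed to compounds for 17 h at 37C. Beta-lactamase activity was read by LiveBLAzer B/G FRET substrate fluorescence after 1 h at room temperature.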

The target is the same in test [4]. Nature of the test: qHTS assay to identify small molecule antagonists of the peroxisome proliferator-activated receptor gamma (PPARg) signaling pathway (AID 743191; calls by dose curve; also: series mostly up to about 63 µM; nearly all actives have a fitted effect of over 30% in size). The gist of the method: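 Beta-lactamase reporter under UAS control in HEK293H PPARg-bla cells; compound treatment 17 h at 37C. Read-out: fluorescence intensity after 1 h room-temperature incubation with LiveBLAzer B/G FRET substrate.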

The nature of test [5]: qHTS assay to identify small molecule antagonists of the peroxisome proliferator-activated receptor gamma (PPARg) signaling pathway - cell viability counter screen (AID 743194). Also: nearly all actives have a fitted effect of over 55% in size. The following applies: Potency: co-treated with 50 nM rosiglitazone unless noted. The gist of the method:
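Viability was measured as CellTiter-Glo luminescence in GeneBLAzer PPARg UAS-bla HEK293H cells. These cells had been exposed 17 h at 37 C to compounds together with rosiglitazone at 50 nM final, with the beta-lactamase readout taken in the same wells.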

Test [6] is described as follows: qHTS assay for small molecule agonists of the antioxidant response element (ARE) signaling pathway (AID 743202; active = well fitted activation curve with a large enough effect in the signal ratio in the repeat runs, not every such curve was filed as active; the % refers to the signal ratio; also: potency is read from the fitted curve at half-maximal effect). The gist of the method:
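An ARE-responsive beta-lactamase gene stably integrated in HepG2 cells serves as reporter. After 5 h plating and 16 h compound incubation at 37 C, fluorescence of the B/G FRET substrate was measured.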

The nature of test [7]: qHTS assay for small molecule agonists of the antioxidant response element (ARE) signaling pathway - cell viability counter screen (AID 743203; calls by dose curve; also: nearly all actives have a fitted effect of over 55% in size). The gist of the method:
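ARE-bla HepG2 cells were plated, rested 5 h at 37C/5% CO2, then exposed to compounds in DMSO for 16 h. Viability was read as CellTiter-Glo luminescence after 30 min at room temperature, in the same wells as the ARE screen.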

Test [8] in a line: qHTS assay for small molecule activators of the heat shock response signaling pathway - cell viability counter screen (AID 743209). Also: nearly all actives have a fitted effect of over 50% in size. A digest of the protocol: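 HSE-bla HeLa cells plated overnight, then exposed to Tox21 compounds (23 nL in DMSO) for 5 h at 37 C. After the bla reporter read, CellTiter-Glo was added in the same wells and luminescence read after 30 min at room temperature.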

A short description of test [9]: qHTS assay for small molecule activators of the heat shock response signaling pathway (AID 743210; active = well fitted activation curve with a large enough effect in the signal ratio in the repeat runs, with a control signal flat, not every such curve was filed as active; the % refers to the signal ratio;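 also: HeLa cells with beta-lactamase reporter driven by heat shock elements; series mostly up to about 63 µM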). The gist of the method: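 In HSE-bla HeLa cells, 5 h compound incubation (37 C) precedes addition of LiveBLAzer B/G substrate; after 2.5 h at room temperature, fluorescence intensity indicates reporter induction.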
Test [10] can be described thus: qHTS assay to identify small molecule agonists of the peroxisome proliferator-activated receptor delta (PPARd) signaling pathway - cell viability counter screen (AID 743211). Also: nearly all actives have a fitted effect of over 55% in size. A digest of the protocol: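 Luminescent ATP viability assay (CellTiter-Glo, 30 min RT) in UAS-bla HEK293H cells carrying the PPAR delta reporter construct, 3000 cells/well, after a 17 h compound treatment at 37 C.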

In test [11] the target is Peroxisome proliferator-activated receptor delta (Homo sapiens) (UniProt Q03181). Nature of the test: qHTS assay to identify small molecule agonists of the peroxisome proliferator-activated receptor delta (PPARd) signaling pathway (AID 743212; calls by dose curve). A digest of the protocol: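 HEK293H UAS-bla reporter cells, human PPARd system; compounds delivered in DMSO after 5 h plating, then at 37 C. Beta-lactamase FRET read, 2 h RT substrate step.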
Chain of Peroxisome proliferator-activated receptor delta (Homo sapiens) (Q03181 whole entry, looked up): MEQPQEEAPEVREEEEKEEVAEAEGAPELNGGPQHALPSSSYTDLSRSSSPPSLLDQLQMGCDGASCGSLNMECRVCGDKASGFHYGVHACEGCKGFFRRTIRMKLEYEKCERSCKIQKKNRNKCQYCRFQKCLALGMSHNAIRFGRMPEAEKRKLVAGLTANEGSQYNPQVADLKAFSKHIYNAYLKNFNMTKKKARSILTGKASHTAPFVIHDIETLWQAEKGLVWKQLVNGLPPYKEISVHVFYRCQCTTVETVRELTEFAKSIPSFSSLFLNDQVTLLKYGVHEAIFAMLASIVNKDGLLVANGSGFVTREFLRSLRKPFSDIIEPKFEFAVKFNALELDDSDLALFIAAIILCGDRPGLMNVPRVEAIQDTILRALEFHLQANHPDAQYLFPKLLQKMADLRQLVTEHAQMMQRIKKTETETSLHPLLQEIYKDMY

Test [12] in a line: qHTS assay to identify small molecule antagonists of the peroxisome proliferator-activated receptor delta (PPARd) signaling pathway - cell viability counter screen (AID 743213). Also: nearly all actives have a fitted effect of over 50% in size. A digest of the protocol:
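Cytotoxicity counter screen: CellTiter-Glo luminescence read 30 min after addition, in the same wells as the reporter assay. There, PPARd UAS-bla HEK293H cells (3000/well) were treated 17 h at 37 C with compound and 300 nM L165041.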

Test [13] has as its target Peroxisome proliferator-activated receptor delta (Homo sapiens) (UniProt Q03181). Nature of the test: qHTS assay to identify small molecule antagonists of the peroxisome proliferator-activated receptor delta (PPARd) signaling pathway (AID 743215; active = well fitted inhibition curve with a large enough effect in the signal ratio in the repeat runs, not every such curve was filed as active; the % refers to the signal ratio;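 also: cells stimulated with agonist L165041 at 300 nM final during compound exposure; series mostly up to about 62 µM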). A digest of the protocol:
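PPARd-bla HEK293H cells (UAS-bla reporter) preincubated 5 h, then given compound plus 300 nM final L165041 agonist for 17 h at 37 C. Beta-lactamase activity read by LiveBLAzer B/G FRET substrate fluorescence after 2 h at room temperature.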

Test [14] can be described thus: qHTS assay to identify small molecule agonists of the farnesoid-X-receptor (FXR) signaling pathway - cell viability counter screen (AID 743218). Also: nearly all actives have a fitted effect of over 45% in size. The gist of the method: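 FXR-UAS-bla HEK 293T cells exposed to compounds for 16 h at 37C. Cytotoxicity read in the same wells by CellTiter-Glo luminescence after 30 min at room temperature, following the beta-lactamase FRET read.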

The nature of test [15]: qHTS assay to identify small molecule antagonists of the farnesoid-X-receptor (FXR) signaling pathway - cell viability counter screen (AID 743221; active = well fitted cell-killing curve with a large enough effect in the repeat runs, not every such curve was filed as active; also: nearly all actives have a fitted effect of over 50% in size). A digest of the protocol: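 In GeneBLAzer FXR-UAS-bla HEK 293T cells stimulated with 50 uM chenodeoxycholic acid (final), compounds acted for 16 h at 37 C. Viability was assessed afterwards by CellTiter-Glo luminescence.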
The target of test [16] is Vitamin D3 receptor (Homo sapiens) (UniProt P11473). Nature of the test: qHTS assay to identify small molecule agonists of the vitamin D receptor (VDR) signaling pathway (AID 743222; calls by dose curve). The gist of the method:
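VDR-bla cells plated 4 h at 37 C, then exposed to compounds for 16 h at 37 C. Beta-lactamase reporter activity measured by fluorescence after 2 h room-temperature loading with LiveBLAzer B/G FRET substrate.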

For test [17] the target is unchanged. Nature of the test: qHTS assay to identify small molecule antagonists of the vitamin D receptor (VDR) signaling pathway (AID 743223; active = well fitted inhibition curve with a large enough effect in the signal ratio in the repeat runs, not every such curve was filed as active; the % refers to the signal ratio). The gist of the method:
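Agonist 1alpha,25-dihydroxyvitamin D3 (3 nM in well) was added with each compound to VDR-bla cells preincubated 4 h. Cells stood 16 h at 37C, then FRET substrate 2 h at room temperature; fluorescence intensity recorded.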

The nature of test [18]: qHTS assay to identify small molecule that activate the aryl hydrocarbon receptor (AhR) signaling pathway - cell viability counter screen (AID 743086). Also: series mostly up to about 70 µM; nearly all actives have a fitted effect of over 45% in size. The gist of the method: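 Cytotoxicity counter screen: CellTiter-Fluor signal (30 min, 37 C) in 4000 HepG2 cells/well carrying the DRE-luciferase reporter, following 24 h compound exposure at 37 C.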
Test [19] addresses Bile acid receptor (Homo sapiens) (UniProt Q96RI1). Description: qHTS assay to identify small molecule antagonists of the farnesoid-X-receptor (FXR) signaling pathway (AID 743217; active = well fitted inhibition curve with a large enough effect in the signal ratio in the repeat runs, not every such curve was filed as active; the % refers to the signal ratio). The gist of the method: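 FXR-UAS-bla HEK 293T cells (beta-lactamase reporter) given compound plus chenodeoxycholic acid (50 uM final), 16 h at 37C. LiveBLAzer B/G FRET substrate added for 2 h at room temperature; fluorescence read.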

The target is the same in test [20]. Nature of the test: qHTS assay to identify small molecule agonists of the farnesoid-X-receptor (FXR) signaling pathway (AID 743220; active = well fitted activation curve with a large enough effect in the signal ratio in the repeat runs, not every such curve was filed as active; the % refers to the signal ratio). The gist of the method: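 Beta-lactamase reporter under UAS control in GeneBLAzer FXR HEK 293T cells (5000/well) measured with LiveBLAzer FRET substrate after 2 h at room temperature. Compound exposure lasted 16 h at 37C.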

Results filed as inconclusive are left out. Calls of active or inactive are those of the source. Unless noted, calls follow the shape of the dose curve; as a rule, active = well fitted curve in the direction sought with a large enough effect in the repeat runs; inconclusive = weak or mixed curves; inactive = no such curve, though single readings can be large; an effect the other way counts as inactive or inconclusive.

Chain of Peroxisome proliferator-activated receptor gamma (Homo sapiens) (P37231 whole entry, looked up): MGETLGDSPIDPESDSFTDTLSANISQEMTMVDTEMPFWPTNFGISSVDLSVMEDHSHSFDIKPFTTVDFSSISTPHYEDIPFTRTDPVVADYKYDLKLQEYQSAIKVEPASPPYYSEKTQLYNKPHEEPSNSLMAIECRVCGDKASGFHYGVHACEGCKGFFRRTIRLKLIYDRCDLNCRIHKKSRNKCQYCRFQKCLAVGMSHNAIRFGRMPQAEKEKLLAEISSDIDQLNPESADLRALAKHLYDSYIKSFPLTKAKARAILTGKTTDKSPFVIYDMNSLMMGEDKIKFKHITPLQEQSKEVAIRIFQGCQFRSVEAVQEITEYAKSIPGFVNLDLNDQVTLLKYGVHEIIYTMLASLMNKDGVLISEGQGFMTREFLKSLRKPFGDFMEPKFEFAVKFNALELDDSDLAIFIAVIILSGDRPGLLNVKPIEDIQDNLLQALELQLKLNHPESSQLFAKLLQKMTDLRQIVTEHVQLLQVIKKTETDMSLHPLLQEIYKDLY
Chain of Bile acid receptor (Homo sapiens) (Q96RI1 whole entry, looked up): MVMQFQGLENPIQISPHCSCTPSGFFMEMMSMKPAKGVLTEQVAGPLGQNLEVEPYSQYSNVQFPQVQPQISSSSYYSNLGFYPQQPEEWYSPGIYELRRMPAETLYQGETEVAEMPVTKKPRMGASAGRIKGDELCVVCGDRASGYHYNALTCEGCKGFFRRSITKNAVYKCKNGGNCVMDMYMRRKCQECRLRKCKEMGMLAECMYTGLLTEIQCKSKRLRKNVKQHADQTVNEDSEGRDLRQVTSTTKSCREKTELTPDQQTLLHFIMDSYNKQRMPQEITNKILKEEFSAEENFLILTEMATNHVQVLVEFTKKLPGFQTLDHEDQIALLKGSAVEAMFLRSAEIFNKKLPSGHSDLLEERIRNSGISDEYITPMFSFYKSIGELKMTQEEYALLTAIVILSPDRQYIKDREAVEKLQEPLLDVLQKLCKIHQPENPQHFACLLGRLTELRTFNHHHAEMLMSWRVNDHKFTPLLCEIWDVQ
Chain of Aryl hydrocarbon receptor (Homo sapiens) (P35869 whole entry, looked up): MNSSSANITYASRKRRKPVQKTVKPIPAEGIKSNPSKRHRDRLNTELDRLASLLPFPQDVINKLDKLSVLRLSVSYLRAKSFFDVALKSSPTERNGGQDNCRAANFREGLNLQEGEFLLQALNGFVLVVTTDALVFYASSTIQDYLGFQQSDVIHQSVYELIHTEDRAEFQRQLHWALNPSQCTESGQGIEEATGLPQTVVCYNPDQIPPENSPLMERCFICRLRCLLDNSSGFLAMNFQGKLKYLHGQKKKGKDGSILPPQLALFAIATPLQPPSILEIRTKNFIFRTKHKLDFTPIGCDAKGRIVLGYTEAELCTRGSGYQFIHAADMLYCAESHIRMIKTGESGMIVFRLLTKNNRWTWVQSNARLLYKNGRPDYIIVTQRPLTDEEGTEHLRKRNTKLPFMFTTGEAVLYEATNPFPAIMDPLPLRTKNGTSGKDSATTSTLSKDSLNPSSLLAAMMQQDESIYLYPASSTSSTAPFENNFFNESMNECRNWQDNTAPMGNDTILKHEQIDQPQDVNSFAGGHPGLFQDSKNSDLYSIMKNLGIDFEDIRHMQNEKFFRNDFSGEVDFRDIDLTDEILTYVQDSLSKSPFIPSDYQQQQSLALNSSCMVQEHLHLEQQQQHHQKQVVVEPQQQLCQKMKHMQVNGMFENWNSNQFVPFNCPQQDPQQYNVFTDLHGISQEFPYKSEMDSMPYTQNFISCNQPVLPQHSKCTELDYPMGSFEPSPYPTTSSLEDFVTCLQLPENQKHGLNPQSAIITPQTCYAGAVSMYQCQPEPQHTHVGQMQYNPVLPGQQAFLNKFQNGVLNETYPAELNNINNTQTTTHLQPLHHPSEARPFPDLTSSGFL
Chain of Vitamin D3 receptor (Homo sapiens) (P11473 whole entry, looked up): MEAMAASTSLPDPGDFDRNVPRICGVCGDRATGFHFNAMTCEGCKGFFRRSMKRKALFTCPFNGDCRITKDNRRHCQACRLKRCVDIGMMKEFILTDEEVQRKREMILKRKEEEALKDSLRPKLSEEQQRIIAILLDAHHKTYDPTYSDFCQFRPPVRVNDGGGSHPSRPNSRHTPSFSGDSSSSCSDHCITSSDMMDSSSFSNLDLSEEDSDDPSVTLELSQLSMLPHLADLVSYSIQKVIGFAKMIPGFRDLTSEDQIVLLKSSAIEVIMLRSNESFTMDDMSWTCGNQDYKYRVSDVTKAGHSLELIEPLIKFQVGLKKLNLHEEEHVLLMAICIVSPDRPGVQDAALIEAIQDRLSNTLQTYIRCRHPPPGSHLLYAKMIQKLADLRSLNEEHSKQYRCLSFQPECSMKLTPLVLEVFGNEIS

For `CCCCCNCCCCC`, the Potency entry in test [1], in [2], in test [3], in test [4], in [5] and in [6] was “inactive” in each case. Also, the Potency entry in [7], in [8], in [9], in test [10], in test [11] and in [12] was “inactive” in each case. Also, the Potency result in test [13], in test [14], in test [15] and in [17] was “inactive” each time. In addition, the molecule was classed as inactive in test [16].
Consider `Cc1ccccc1C=O`, for which the Potency result in test [1], in test [2], in [3], in test [4], in [5] and in test [6] was “inactive” in each case. For the same molecule, the Potency entry in test [7], in test [8], in [9], in test [10], in [11] and in test [12] was “inactive” in each case. Also, the Potency entry in test [13], in test [14], in test [15] and in test [17] was “inactive” each time. The result in [16] was inactive.
Turning to `NC1CCCCC1N` (configuration not stated), the Potency result in test [1], in [2], in test [18], in test [5], in test [6] and in test [7] was “inactive” throughout. In addition, the Potency entry in test [8], in [9], in test [10], in test [12], in test [19] and in test [14] was “inactive” each time. For the same molecule, the Potency entry in test [20], in test [15] and in test [17] was “inactive” each time. Further, the molecule was classed as inactive in [16].
Consider `Cc1ccc(C(C)C)cc1`, for which the Potency entry in test [1], in test [2], in test [3], in test [4], in test [5] and in test [6] was “inactive” each time. Further, the Potency result in test [7], in test [8], in test [10], in [11], in [13] and in test [19] was “inactive” each time. The Potency result in test [14], in test [20], in test [15] and in test [17] was “inactive” throughout. In addition, the molecule was called inactive in [16].
Consider `CCn1cc(C(=O)O)c(=O)c2cc3c(cc21)OCO3`, for which the Potency result in [1], in test [2], in test [18], in test [5], in [6] and in test [7] was “inactive” each time. For the same molecule, the Potency result in test [8], in [10], in test [11], in [12], in test [13] and in test [19] was “inactive” each time. Also, the Potency entry in test [14], in [20], in test [15] and in test [17] was “inactive” in each case. In addition, the call in test [16] was inactive.
On to `CCc1cccc(CC)c1N`, for which the Potency result in [1], in test [2], in test [18], in test [5], in [6] and in test [7] was “inactive” throughout. Also, the Potency entry in [8], in [9], in test [10], in test [11], in test [12] and in test [13] was “inactive” throughout. Also, the Potency entry in test [14] and in test [15] was “inactive” each time.
For the molecule `CCCCCCCCO`, the Potency result in test [1], in test [2], in test [3], in test [4], in test [5] and in [6] was “inactive” each time. For the same molecule, the Potency entry in test [7], in test [8], in [9], in test [10], in test [11] and in test [12] was “inactive” each time. Also, the Potency result in test [13], in [14], in test [15] and in test [17] was “inactive” throughout. For the same molecule, in test [16], the result was inactive.
For `CCCCCCCCC(=O)O`, the Potency entry in test [1], in test [2], in [18], in test [5], in test [6] and in test [7] was “inactive” each time. Moreover, the Potency entry in test [8], in test [9], in [10], in [11], in test [12] and in test [13] was “inactive” in each case. The Potency entry in test [14] and in test [15] was “inactive” in each case.
In the case of `Oc1ccc(Cc2ccccc2O)cc1`, the Potency result in test [1], in test [2], in test [18], in test [3], in test [4] and in test [7] was “inactive” each time. Further, the Potency result in [8], in test [9], in test [11], in [12], in test [13] and in [19] was “inactive” throughout. In addition, the Potency entry in test [14], in [20], in test [15] and in test [17] was “inactive” throughout. Besides, the Potency in [6] was 30.6 µM (active). Besides, in test [16], the outcome was inactive.

For the origin of these results see PubChem BioAssay (Tox21).
